The entries come from a sample that favours hits as a whole.
Methyltransferases = Primary Screen for Target Class Profiling of Small Molecule Inhibitors of Methyltransferases. calls only at 40 µM. 25,000 tested, 3.9% active. AID 1745853, 2022. purified enzyme, MTase-Glo SAH luminescence; stronger effect = lower value; call rule not given here
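Each enzyme was reacted with SAM and its substrate, with compounds tested once at 40 uM; SAH formed was read by MTase-Glo luminescence.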
MTase-Glo counter = detection enzyme interference, methyltransferase counter-screen | 180 tested, 6% active | shares compounds with Methyltransferases | Potency, µM (series often up to 57.3 µM), inactives show at the top dose activity change, negative = inhibition, hits mostly inhibitors | MTase-Glo coupled enzymes, SAH conversion luminescence, no MTase | AID 1745851; active means well fitted inhibition curve with a large enough effect; inconclusive means small, poorly fitted or top-dose-only effect; further: potency means the concentration at half of the fitted maximal effect
Numbers without * were called inactive; i = inactive; ? = inconclusive; + = active, no number; [ ] = remark or other dose. On the % scale 0 is the no-effect control and ±100 the full control effect.

SMILES	Methyltransferases	others
COc1ccc(C)cc1NC(=O)N1Cc2ccccc2-n2cccc2C1c1ccc(N(C)C)cc1 (stereo unspecified)	i
Cc1cccc(C2c3cccn3-c3ccccc3CN2C(=O)Nc2ccc(F)cc2)c1 (stereo unspecified)	i
Cc1ccc(Cl)cc1NC(=O)N1Cc2ccccc2-n2cccc2C1C(C)C (stereo unspecified)	i
CCOc1ccc(C2c3cccn3-c3ccccc3CN2C(=O)NCc2ccco2)cc1 (stereo unspecified)	i
CCOc1ccc(C2c3cccn3-c3ccccc3CN2C(=O)Nc2cc(C)ccc2OC)cc1 (stereo unspecified)	i
COc1ccc(NC(=O)N2Cc3ccccc3-n3cccc3C2c2ccc(F)cc2)cc1 (stereo unspecified)	i
O=C1Nc2ccc3ncsc3c2/C1=C/c1cnc[nH]1	+
CCOc1ccc(NC(=O)N2Cc3ccccc3-n3cccc3C2c2ccc(CC)cc2)cc1 (stereo unspecified)	i
O=C(Nc1cccc(Cl)c1)N1Cc2ccccc2-n2cccc2C1c1ccc(F)cc1 (stereo unspecified)	i
COc1ccc2c(c[n+](C)c3c4cc5c(cc4ccc23)OCO5)c1OC	+
C[C@]12CC[C@@H](O[C@@H]3O[C@H](CO)[C@@H](O)[C@H](O)[C@H]3O)C[C@@]1(O)CCC1C2CC[C@]2(C)[C@@H](C3=CC(=O)OC3)CC[C@]12O (stereo partly specified)	i
Cc1ccc(NC(=O)N2Cc3ccccc3-n3cccc3C2C(C)C)cc1C (stereo unspecified)	i
CCCN(CCC)[C@@H]1CCc2ccc3[nH]c(C#N)cc3c2C1	+
CCOC(=O)CNC(=O)N1Cc2ccccc2-n2cccc2C1c1ccccc1Cl (stereo unspecified)	i
CNC1CCc2ccccc21 (stereo unspecified)	+	MTase-Glo counter=-2%[114 µM]
COC(=O)CCNC(=O)N1Cc2ccccc2-n2cccc2C1c1ccc(Cl)cc1 (stereo unspecified)	i
O=C1CO[C@H]2CN(Cc3ccccc3)C[C@H]2N1Cc1cccnc1	i
Cn1nc(-c2ccc3ccccc3c2)cc1[C@H]1CN2CC[C@H]1C[C@@H]2CNC(=O)c1ccco1	i
CC(C)NC(=O)N1Cc2ccccc2-n2cccc2C1c1cccs1 (stereo unspecified)	i
CCc1ccc(NC(=O)N2Cc3ccccc3-n3cccc3C2c2cccs2)cc1 (stereo unspecified)	i
O=S1(=O)N(CCN2CC=C(c3c[nH]c4cc(F)ccc34)CC2)c2cccc3c2N1CCC3	+
CCC1c2cccn2-c2ccccc2CN1C(=O)Nc1cc(OC)ccc1OC (stereo unspecified)	i
COc1cccc(NC(=O)N2Cc3ccccc3-n3cccc3C2c2cccc(Cl)c2)c1 (stereo unspecified)	i
CN1CC2(C1)C(=O)N(C)C(=O)[C@@H]1C[C@@H](O)CN12	i
CCCN1CCO[C@H]2c3cc(O)ccc3OC[C@@H]21	i
SMILES	Methyltransferases	others
COCCCNC(=O)N1Cc2ccccc2-n2cccc2C1c1ccc(F)cc1 (stereo unspecified)	i
CCOC(=O)Cc1ccc(NC(=O)N2Cc3ccccc3-n3cccc3C2C)cc1 (stereo unspecified)	i
COc1ccc(C2c3cccn3-c3ccccc3CN2C(=O)Nc2ccc(F)cc2)cc1OC (stereo unspecified)	i
CCOc1ccc(C2c3cccn3-c3ccccc3CN2C(=O)Nc2ccc(C)cc2C)cc1 (stereo unspecified)	i
CCCN1CCc2cccc3c2[C@H]1Cc1ccc(O)c(O)c1-3	+
CCc1ccc(C2c3cccn3-c3ccccc3CN2C(=O)Nc2ccc(C)cc2C)cc1 (stereo unspecified)	i
COc1ccc(-c2cc3c(cn2)CN(C)CCN3)cn1	+	MTase-Glo counter=-2%[114 µM]
CC(=O)NC[C@H]1C[C@@H]2CCN1C[C@@H]2c1cc(-c2ccc3ccccc3c2)nn1C	+	MTase-Glo counter=?
CC1CCCC(O)CCC/C=C/c2cc(O)cc(O)c2C(=O)O1 (stereo unspecified)	i
O=C(NCc1ccc(F)cc1)N1Cc2ccccc2-n2cccc2C1c1ccc(F)cc1 (stereo unspecified)	i
CCC1c2cccn2-c2ccccc2CN1C(=O)Nc1ccc(OC)cc1 (stereo unspecified)	i
CCCNC(=O)N1Cc2ccccc2-n2cccc2C1c1cccc(Cl)c1 (stereo unspecified)	i
